Results: PubChem BioAssay (EPA / NIEHS)
Values joined by “and” are separate entries in the source; they are usually repeats but may differ in a detail not shown here. Identical values can stand only once. Results filed as inconclusive are left out. The source holds several records for some structures; these can differ, active in one and inactive in another. Active and inactive are the calls of the source. Rule for the calls, unless noted: active = hit-call score of the fitted dose curve at least 0.9, where 1 is the maximum; inactive = score below 0.9.

What was measured:
[1] = biological target: human RAR-related Orphan Receptor beta (RORb), RORB (gene 6096) (UniProt Q92753); assay: ATG_RORb_TRANS: Attagene TRANS-FACTORIAL HepG2 Assay for human RAR-related Orphan Receptor beta (RORb) (AID 2283010; active = hit-call score of the fitted dose curve at least 0.9, where 1 is the maximum)
In short: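 Transfect HepG2 with multiple GAL4-UAS reporter transcription units; dose chemicals for 24 h; isolate RNA, reverse-transcribe and PCR-amplify reporter sequences; label, digest and resolve fragments by capillary electrophoresis; fit increases relative to DMSO.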

[2] = biological target: human RAR-related Orphan Receptor gamma (RORg), RORC (gene 6097) (UniProt P51449); assay: ATG_RORg_TRANS: Attagene TRANS-FACTORIAL HepG2 Assay for human RAR-related Orphan Receptor gamma (RORg) (AID 2283011; active = hit-call score of the fitted dose curve at least 0.9, where 1 is the maximum)
In short: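 First, HepG2 liver cells were transfected with GAL4-UAS-driven reporter constructs and the RORg-Gal4 fusion. Next, they were treated with chemical for 24 h. Finally, reporter mRNA was quantified by RT-PCR and capillary electrophoresis, with upward activity fitted against DMSO.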

[3] = biological target: Retinoic acid receptor RXR-alpha (Homo sapiens) (UniProt P19793); assay: ATG_RXRa_TRANS: Attagene TRANS-FACTORIAL HepG2 Assay for human Retinoid X Receptor alpha (RXRa) (AID 2283012; active = hit-call score of the fitted dose curve at least 0.9, where 1 is the maximum)
In short: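 Measures exogenous chimeric NR-GAL4 activity in transfected HepG2 liver cells after 24 h of dosing. Induced reporter mRNA was detected by RT-PCR with capillary electrophoresis, and gain of signal was analysed against DMSO.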

[4] = biological target: human Retinoid X Receptor beta (RXRb), RXRB (gene 6257) (UniProt P28702); assay: ATG_RXRb_TRANS: Attagene TRANS-FACTORIAL HepG2 Assay for human Retinoid X Receptor beta (RXRb) (AID 2283013; active = hit-call score of the fitted dose curve at least 0.9, where 1 is the maximum)
In short: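 Chimeric receptor-Gal4 activity was assessed in transiently transfected human HepG2 cells after 24 h exposure. Transcripts from GAL4-UAS reporters were quantified by fluorescent RT-PCR and capillary electrophoresis, with DMSO as negative control and baseline.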

[5] = biological target: human Thyroid Receptor alpha (THRa1), THRA (gene 7067) (UniProt P10827); assay: ATG_THRa1_TRANS: Attagene TRANS-FACTORIAL HepG2 Assay for human Thyroid Receptor alpha (THRa1) (AID 2283014; active = hit-call score of the fitted dose curve at least 0.9, where 1 is the maximum)
In short: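 Reporter transcript induction, read by capillary electrophoresis of 6-FAM-labelled RT-PCR products, reflects activity of a transfected THRa1-Gal4 fusion in HepG2 liver cells. Cells were dosed for 24 h; activity was fitted in the positive direction against DMSO.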

[6] = read-out: E-selectin (Homo sapiens) (UniProt P16581); assay: BSK_3C_Eselectin: BioMAP Diversity Plus: 3C Assay for Eselectin Biomarker Activity (AID 2283015); settings: primary human endothelial cells (HUVEC); actives raise or lower the signal
In short: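 ELISA read-out of E-selectin on endothelial monolayers after 24 h chemical treatment. Human umbilical vein primary cells served as the system, with DMSO defining baseline activity for bidirectional fitting.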

[7] = read-out: Interleukin-1 alpha (IL1a), IL1A (gene 3552); assay: BSK_BE3C_IL1a: BioMAP Diversity Plus: BE3C Assay for Interleukin-1 alpha (IL1a) Biomarker Activity (AID 2283016); settings: primary human bronchial epithelial cells; actives raise or lower the signal
In short: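 Signal from IL-1a ELISA, taken 24 h after chemical dosing of human bronchial epithelial cells, is compared with DMSO as baseline using bidirectional curve fitting.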

[8] = read-out: Monocyte Chemoattractant Protein-1 (MCP1), CCL2 (gene 6347); assay: BSK_3C_MCP1: BioMAP Diversity Plus: 3C Assay for Monocyte Chemoattractant Protein-1 (MCP1) Biomarker Activity (AID 2283017); settings: primary human endothelial cells (HUVEC); actives raise or lower the signal
In short: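 ELISA read-out of MCP-1 from human umbilical vein endothelial cell cultures harvested 24 h post-dosing. Gain or loss of signal was fitted relative to DMSO.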

[9] = read-out: Monocyte Chemoattractant Protein-1 (MCP1), CCL2 (gene 6347); assay: BSK_4H_MCP1: BioMAP Diversity Plus: 4H Assay for Monocyte Chemoattractant Protein-1 (MCP1) Biomarker Activity (AID 2283018); settings: primary human endothelial cells (HUVEC); actives raise or lower the signal
In short: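 Endothelial cells from umbilical vein were treated with test chemical, then after 24 h MCP-1 levels were quantified by ELISA; endpoint values came from bidirectional fitting with DMSO as baseline of activity.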

[10] = read-out: Human Leukocyte Antigen - DR isotype (HLADR), HLA-DRA (gene 3122); assay: BSK_3C_HLADR: BioMAP Diversity Plus: 3C Assay for Human Leukocyte Antigen - DR isotype (HLADR) Biomarker Activity (AID 2283019); settings: primary human endothelial cells (HUVEC); actives raise or lower the signal
In short: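 ELISA readout of surface HLA-DR on human umbilical vein endothelium, taken 24 h after chemical treatment. Gain- and loss-of-signal were both fitted relative to DMSO.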

[11] = read-out: Interleukin-8 (IL8), CXCL8 (gene 3576); assay: BSK_3C_IL8: BioMAP Diversity Plus: 3C Assay for Interleukin-8 (IL8) Biomarker Activity (AID 2283020); settings: primary human endothelial cells (HUVEC); actives raise or lower the signal
In short: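 Endothelial primary cells of human umbilical vein origin are dosed with chemical; after 24 h the IL-8 biomarker is measured by ELISA, and concentration–response is fitted in both directions versus DMSO.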

[12] = read-out: Monokine induced gamma interferon (MIG), CXCL9 (gene 4283); assay: BSK_3C_MIG: BioMAP Diversity Plus: 3C Assay for Monokine induced gamma interferon (MIG) Biomarker Activity (AID 2283021); settings: primary human endothelial cells (HUVEC); actives raise or lower the signal;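 for AC50: MIG protein level measured by immunoassay in the treated endothelial cultures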
In short: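 Endothelial primary cells (human umbilical vein) are dosed with test chemical in the 3C system. MIG levels are measured by ELISA at 24 h and fitted in both directions relative to DMSO.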

[13] = biological target: human Vitamin D Receptor (VDR), VDR (gene 7421) (UniProt P11473); assay: ATG_VDR_TRANS: Attagene TRANS-FACTORIAL HepG2 Assay for human Vitamin D Receptor (VDR) (AID 2283022; active = hit-call score of the fitted dose curve at least 0.9, where 1 is the maximum)
In short: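 Steps: transfect HepG2 with GAL4-UAS-driven reporter constructs; dose compounds 24 h; isolate RNA, reverse-transcribe, PCR-amplify with 6-FAM-labelled primer extension and HpaI digestion; quantify fragments by capillary electrophoresis relative to DMSO.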

[14] = BSK_3C_SRB: Viability Assessment in the BioMAP Diversity Plus: 3C Assay (AID 2283023); settings: primary human endothelial cells (HUVEC);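 note: fitted both ways against DMSO so a hit may be signal rise or drop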
In short: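 Absorbance at 560 nm of sulforhodamine B-stained (0.1%) total protein served as a cytotoxicity readout in human umbilical vein endothelial cells, 24 h after chemical treatment. Signal was fitted bidirectionally relative to DMSO.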

[15] = read-out: Matrix Metallopeptidase 1 (MMP1), MMP1 (gene 4312); assay: BSK_BE3C_MMP1: BioMAP Diversity Plus: BE3C Assay for Matrix Metallopeptidase 1 (MMP1) Biomarker Activity (AID 2283024); settings: primary human bronchial epithelial cells; actives raise or lower the signal
In short: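 MMP1 signal, measured by ELISA after a 24 h chemical exposure of human primary bronchial epithelial cells, is analysed with bidirectional fitting using DMSO as negative control.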

[16] = BSK_3C_Vis: BioMAP Diversity Plus: 3C Assay for Morphology Visualization (AID 2283025); settings: primary human endothelial cells (HUVEC);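 note: fitted both ways so gain or loss versus DMSO counts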
In short: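 Morphology read by light microscopy serves as a background control for the multiplexed 3C assay in human umbilical vein endothelial cells, taken 24 h after dosing, with DMSO as the negative control and bidirectional curve fitting.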

[17] = read-out: Pselectin, SELP (gene 6403); assay: BSK_4H_Pselectin: BioMAP Diversity Plus: 4H Assay for Pselectin Biomarker Activity (AID 2283026); settings: primary human endothelial cells (HUVEC); actives raise or lower the signal
In short: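 Endothelial primary cells (human umbilical vein) are dosed, incubated 24 h, and assayed for surface P-selectin by ELISA; responses in either direction are fitted relative to the DMSO negative control.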

[18] = BSK_4H_SRB: Viability Assessment in the BioMAP Diversity Plus: 4H Assay (AID 2283027); settings: primary human endothelial cells (HUVEC);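 note: cells exposed to compound for 24 h before staining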;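 for AC50: curves fitted both ways versus DMSO so AC50 may be loss or gain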
In short: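 Cytotoxicity read-out in primary human endothelial cells: after 24 h compound exposure, cells were TCA-fixed (10%), stained with 0.1% SRB and absorbance taken at 560 nm. Values fitted in both directions relative to DMSO.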

[19] = BSK_BE3C_SRB: Viability Assessment in the BioMAP Diversity Plus: BE3C Assay (AID 2283028); settings: primary human bronchial epithelial cells;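 for AC50: fitted both ways so AC50 may mark signal gain or loss versus DMSO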
In short: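 Cells (human bronchial epithelial, primary) are treated with chemicals, and after 24 h the parallel cultures are fixed in 10% TCA. These are then stained with 0.1% SRB and read at 560 nm. Gain or loss of signal is fitted relative to DMSO.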

[20] = read-out: Thrombomodulin, THBD (gene 7056); assay: BSK_3C_Thrombomodulin: BioMAP Diversity Plus: 3C Assay for Thrombomodulin Biomarker Activity (AID 2283029); settings: primary human endothelial cells (HUVEC); actives raise or lower the signal
In short: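 Endothelial cells from umbilical vein are dosed with test chemical and incubated 24 h. Thrombomodulin is then quantified by ELISA, with DMSO serving as negative control and activity baseline.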

Measured: AC50

Chain of Retinoic acid receptor RXR-alpha (Homo sapiens) (P19793 whole entry, looked up, the tested form may be a part): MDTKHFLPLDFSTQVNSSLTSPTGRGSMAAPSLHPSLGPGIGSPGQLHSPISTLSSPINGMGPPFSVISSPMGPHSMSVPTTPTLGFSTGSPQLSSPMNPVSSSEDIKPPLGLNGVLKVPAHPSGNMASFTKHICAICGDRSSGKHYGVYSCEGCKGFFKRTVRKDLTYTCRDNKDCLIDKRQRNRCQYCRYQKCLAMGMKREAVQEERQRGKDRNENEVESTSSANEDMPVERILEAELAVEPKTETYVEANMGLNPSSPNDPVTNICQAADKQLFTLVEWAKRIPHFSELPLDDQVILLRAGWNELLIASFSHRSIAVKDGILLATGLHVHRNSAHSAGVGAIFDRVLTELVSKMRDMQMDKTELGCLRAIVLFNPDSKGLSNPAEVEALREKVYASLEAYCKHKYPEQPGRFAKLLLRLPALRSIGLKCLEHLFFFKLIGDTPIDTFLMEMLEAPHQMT
Chain of human Thyroid Receptor alpha (THRa1), THRA (gene 7067) (P10827 whole entry, looked up, the tested form may be a part): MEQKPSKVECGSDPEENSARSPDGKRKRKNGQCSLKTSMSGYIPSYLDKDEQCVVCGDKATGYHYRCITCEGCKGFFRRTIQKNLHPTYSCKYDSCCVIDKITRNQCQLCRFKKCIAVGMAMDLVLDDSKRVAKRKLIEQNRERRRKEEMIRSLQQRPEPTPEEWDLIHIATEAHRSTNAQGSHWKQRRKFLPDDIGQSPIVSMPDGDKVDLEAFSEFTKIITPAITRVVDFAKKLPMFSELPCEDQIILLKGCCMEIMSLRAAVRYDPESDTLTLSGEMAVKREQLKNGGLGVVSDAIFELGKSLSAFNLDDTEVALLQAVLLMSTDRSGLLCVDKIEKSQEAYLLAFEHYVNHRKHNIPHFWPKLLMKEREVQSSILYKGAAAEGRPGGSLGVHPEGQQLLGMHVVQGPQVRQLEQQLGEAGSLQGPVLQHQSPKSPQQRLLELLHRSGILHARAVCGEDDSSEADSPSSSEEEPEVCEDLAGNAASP
Chain of human RAR-related Orphan Receptor beta (RORb), RORB (gene 6096) (Q92753 whole entry, looked up, the tested form may be a part): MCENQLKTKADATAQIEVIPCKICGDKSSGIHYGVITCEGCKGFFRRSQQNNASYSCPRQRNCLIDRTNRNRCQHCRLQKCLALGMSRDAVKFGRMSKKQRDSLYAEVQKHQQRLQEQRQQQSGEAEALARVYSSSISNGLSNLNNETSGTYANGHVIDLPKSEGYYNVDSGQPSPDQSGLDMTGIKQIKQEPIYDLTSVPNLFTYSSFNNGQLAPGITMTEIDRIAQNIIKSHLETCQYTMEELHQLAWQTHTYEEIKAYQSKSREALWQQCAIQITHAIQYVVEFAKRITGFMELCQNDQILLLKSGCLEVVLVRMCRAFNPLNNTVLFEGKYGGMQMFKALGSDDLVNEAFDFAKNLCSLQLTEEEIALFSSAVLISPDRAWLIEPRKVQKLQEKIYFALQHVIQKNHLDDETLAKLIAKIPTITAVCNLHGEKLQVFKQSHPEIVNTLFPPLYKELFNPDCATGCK
Chain of human Retinoid X Receptor beta (RXRb), RXRB (gene 6257) (P28702 whole entry, looked up, the tested form may be a part): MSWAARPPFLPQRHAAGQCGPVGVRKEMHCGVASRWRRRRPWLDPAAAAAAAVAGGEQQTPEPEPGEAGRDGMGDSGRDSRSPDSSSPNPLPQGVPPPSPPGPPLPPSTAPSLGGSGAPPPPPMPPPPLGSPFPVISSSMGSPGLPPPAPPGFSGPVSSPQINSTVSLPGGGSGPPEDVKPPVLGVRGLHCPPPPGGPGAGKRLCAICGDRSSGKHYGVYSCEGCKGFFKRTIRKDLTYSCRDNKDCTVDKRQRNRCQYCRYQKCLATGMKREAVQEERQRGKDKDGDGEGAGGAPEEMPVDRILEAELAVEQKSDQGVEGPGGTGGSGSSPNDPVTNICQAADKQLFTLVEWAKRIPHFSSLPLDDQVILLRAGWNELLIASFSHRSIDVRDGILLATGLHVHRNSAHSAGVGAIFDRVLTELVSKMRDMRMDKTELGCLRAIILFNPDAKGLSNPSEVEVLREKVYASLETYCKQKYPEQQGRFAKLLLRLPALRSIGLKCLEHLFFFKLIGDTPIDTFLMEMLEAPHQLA
Chain of E-selectin (Homo sapiens) (P16581 whole entry, looked up): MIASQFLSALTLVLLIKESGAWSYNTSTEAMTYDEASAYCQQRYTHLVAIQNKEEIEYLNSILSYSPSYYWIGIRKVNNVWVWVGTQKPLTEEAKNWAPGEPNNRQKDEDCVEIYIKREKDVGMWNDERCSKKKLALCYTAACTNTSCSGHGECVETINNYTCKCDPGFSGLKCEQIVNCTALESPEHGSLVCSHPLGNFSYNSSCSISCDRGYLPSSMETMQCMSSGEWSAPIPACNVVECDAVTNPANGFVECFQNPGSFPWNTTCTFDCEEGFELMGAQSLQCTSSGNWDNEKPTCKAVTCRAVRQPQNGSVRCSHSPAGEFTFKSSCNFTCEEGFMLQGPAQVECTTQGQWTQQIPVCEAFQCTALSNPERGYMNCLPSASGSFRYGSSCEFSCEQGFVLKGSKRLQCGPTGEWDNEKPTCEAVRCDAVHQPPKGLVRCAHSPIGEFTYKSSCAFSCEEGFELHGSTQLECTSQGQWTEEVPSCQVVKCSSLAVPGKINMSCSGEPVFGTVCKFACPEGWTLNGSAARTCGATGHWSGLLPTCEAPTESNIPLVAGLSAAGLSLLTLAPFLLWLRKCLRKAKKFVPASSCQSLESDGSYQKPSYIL
Chain of human RAR-related Orphan Receptor gamma (RORg), RORC (gene 6097) (P51449 whole entry, looked up, the tested form may be a part): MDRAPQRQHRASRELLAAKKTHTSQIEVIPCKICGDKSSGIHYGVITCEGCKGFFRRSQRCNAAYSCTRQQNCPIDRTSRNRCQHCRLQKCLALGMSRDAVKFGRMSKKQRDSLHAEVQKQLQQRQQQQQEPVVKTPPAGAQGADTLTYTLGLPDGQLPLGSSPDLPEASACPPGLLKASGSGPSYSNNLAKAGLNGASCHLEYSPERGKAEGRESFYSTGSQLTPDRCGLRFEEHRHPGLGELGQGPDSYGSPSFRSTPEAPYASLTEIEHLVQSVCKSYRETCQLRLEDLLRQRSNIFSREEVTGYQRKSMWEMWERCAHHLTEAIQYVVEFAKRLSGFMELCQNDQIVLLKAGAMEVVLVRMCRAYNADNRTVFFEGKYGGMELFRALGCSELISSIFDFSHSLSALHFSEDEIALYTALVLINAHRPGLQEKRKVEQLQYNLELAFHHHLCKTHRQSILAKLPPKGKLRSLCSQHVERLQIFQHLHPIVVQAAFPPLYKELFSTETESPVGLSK
Chain of human Vitamin D Receptor (VDR), VDR (gene 7421) (P11473 whole entry, looked up, the tested form may be a part): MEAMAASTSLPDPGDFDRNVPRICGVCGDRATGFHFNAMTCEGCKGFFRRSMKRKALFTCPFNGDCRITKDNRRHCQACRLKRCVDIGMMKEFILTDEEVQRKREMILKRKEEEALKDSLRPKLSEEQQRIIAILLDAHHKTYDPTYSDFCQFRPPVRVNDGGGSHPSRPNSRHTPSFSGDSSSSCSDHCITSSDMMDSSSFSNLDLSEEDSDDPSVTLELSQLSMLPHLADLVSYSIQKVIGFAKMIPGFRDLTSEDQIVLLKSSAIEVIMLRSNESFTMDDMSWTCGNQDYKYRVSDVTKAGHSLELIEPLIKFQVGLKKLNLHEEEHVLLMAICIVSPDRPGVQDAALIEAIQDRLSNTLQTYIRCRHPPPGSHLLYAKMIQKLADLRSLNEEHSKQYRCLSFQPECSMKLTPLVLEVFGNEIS

O=[N+]([O-])c1cc(C(F)(F)F)c(Cl)c([N+](=O)[O-])c1Nc1ncc(C(F)(F)F)cc1Cl
inactive: [1] | [2] | [3] | [4] | [5] | [13] | [14]
active: [6] 1.47 µM and 3.24 µM | [7] 1.95 µM and 6.28 µM | [8] 3.5 µM and 4.23 µM | [9] 738 nM and 3.46 µM | [10] 919 nM and 1.74 µM | [11] 3.36 µM and 4.25 µM | [12] 3.73 µM and 5.09 µM | [14] 1.49 µM | [15] 3.93 µM | [16] 1.5 µM and 2.12 µM | [17] 1.18 µM and 2.13 µM | [18] 1 µM and 2.39 µM | [19] 1.79 µM and 4.1 µM | [20] 774 nM and 2.49 µM

Cc1ccn2nc(S(=O)(=O)Nc3c(F)cccc3F)nc2n1
active: [18] 229 nM
inactive: [1] | [2] | [3] | [4] | [6] | [7] | [8] | [9] | [10] | [11] | [12] | [14] | [15] | [16] | [17] | [19] | [20]

O=C(O)c1cc(Oc2ccc(C(F)(F)F)cc2Cl)ccc1[N+](=O)[O-]
active: [16] 9.8 µM
inactive: [2] | [3] | [4] | [5] | [6] | [7] | [8] | [9] | [10] | [11] | [12] | [14] | [15] | [17] | [18] | [19] | [20]

CNC(=O)Oc1cccc2c1OC(C)(C)O2
inactive: [1] | [4] | [7] | [8] | [11] | [12] | [13] | [15] | [16] | [18] | [19] | [20]
active: [6] 27.3 µM | [10] 28.6 µM | [14] 20 µM | [17] 16.7 µM

CCCSP(=O)(OCC)Oc1ccc(Br)cc1Cl (stereo unspecified)
inactive: [1] | [2] | [6] | [7] | [8] | [10] | [11] | [12] | [13] | [15] | [16] | [20]
active: [14] 22.6 µM | [17] 32.3 µM | [18] 22800 nM | [19] 15.4 µM

CCOC(=O)COc1cc(-c2nn(C)c(OC(F)F)c2Cl)c(F)cc1Cl
active: [17] 6.73 µM
inactive: [2] | [3] | [4] | [5] | [6] | [7] | [8] | [10] | [11] | [12] | [13] | [14] | [15] | [16] | [18] | [19] | [20]

CN(C)[C@@H]1C(=O)C(C(N)=O)=C(O)[C@@]2(O)C(=O)C3=C(O)c4c(O)cccc4[C@@](C)(O)[C@H]3[C@H](O)[C@@H]12
active: [15] 15.8 µM
inactive: [1] | [3] | [4] | [5] | [6] | [7] | [8] | [9] | [10] | [11] | [12] | [14] | [15] | [16] | [17] | [18] | [19] | [20]
